Measured values taken from ChEMBL document CHEMBL1961873, “Compounds: GSK PKIS; Assays: Nanosyn kinase panel” (2012).

Assays:
[1] = target: T1, Tyrosine-protein kinase receptor TYRO3 (Homo sapiens) (UniProt Q06418); details: at 1 µM
T1 sequence (whole entry): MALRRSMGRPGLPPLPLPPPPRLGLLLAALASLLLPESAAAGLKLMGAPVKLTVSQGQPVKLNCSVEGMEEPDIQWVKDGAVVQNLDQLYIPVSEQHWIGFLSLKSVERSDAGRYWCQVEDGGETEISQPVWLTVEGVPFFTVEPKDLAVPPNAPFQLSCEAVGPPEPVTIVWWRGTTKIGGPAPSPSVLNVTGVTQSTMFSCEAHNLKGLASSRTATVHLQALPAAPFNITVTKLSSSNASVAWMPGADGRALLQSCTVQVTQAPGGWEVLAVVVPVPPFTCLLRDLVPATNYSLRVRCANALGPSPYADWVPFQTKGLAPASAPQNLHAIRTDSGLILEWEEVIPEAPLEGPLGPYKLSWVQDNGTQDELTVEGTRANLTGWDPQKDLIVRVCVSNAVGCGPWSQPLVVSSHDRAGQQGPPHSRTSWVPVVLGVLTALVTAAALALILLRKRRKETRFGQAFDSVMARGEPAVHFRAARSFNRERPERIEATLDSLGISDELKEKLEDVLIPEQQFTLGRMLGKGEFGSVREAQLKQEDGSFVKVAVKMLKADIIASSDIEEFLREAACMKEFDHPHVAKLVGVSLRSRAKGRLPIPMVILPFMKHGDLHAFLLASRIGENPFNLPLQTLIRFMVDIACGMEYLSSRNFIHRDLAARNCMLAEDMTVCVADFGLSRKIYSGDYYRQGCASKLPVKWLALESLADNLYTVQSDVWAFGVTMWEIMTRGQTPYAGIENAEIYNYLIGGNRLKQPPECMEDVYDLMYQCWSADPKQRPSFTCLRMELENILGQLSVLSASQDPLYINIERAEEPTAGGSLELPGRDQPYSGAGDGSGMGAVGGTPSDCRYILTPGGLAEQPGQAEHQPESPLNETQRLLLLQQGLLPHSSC

[2] = target: Tyrosine-protein kinase Yes (Homo sapiens) (UniProt P07947); details: at 0.1 µM
Chain of Tyrosine-protein kinase Yes (Homo sapiens) (P07947 2-543 limits assumed): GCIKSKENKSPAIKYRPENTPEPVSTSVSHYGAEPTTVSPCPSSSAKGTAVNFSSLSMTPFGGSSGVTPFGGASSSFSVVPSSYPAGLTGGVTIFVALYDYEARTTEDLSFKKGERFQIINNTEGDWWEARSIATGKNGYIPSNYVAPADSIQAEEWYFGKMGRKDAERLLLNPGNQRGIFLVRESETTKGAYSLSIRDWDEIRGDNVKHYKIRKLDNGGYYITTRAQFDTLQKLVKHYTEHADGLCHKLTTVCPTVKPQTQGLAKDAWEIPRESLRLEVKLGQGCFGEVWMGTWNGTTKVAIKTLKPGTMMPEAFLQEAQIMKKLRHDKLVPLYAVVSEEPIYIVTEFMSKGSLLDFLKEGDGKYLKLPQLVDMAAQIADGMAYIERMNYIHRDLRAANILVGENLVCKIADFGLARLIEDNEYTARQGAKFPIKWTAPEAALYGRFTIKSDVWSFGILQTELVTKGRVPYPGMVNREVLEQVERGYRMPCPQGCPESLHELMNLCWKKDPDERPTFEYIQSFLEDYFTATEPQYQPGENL

[3] = target: Tyrosine-protein kinase Yes (Homo sapiens) (UniProt P07947); details: at 1 µM
[4] = target: T2, Tyrosine-protein kinase ZAP-70 (Homo sapiens) (UniProt P43403); details: at 0.1 µM
T2 sequence (whole entry): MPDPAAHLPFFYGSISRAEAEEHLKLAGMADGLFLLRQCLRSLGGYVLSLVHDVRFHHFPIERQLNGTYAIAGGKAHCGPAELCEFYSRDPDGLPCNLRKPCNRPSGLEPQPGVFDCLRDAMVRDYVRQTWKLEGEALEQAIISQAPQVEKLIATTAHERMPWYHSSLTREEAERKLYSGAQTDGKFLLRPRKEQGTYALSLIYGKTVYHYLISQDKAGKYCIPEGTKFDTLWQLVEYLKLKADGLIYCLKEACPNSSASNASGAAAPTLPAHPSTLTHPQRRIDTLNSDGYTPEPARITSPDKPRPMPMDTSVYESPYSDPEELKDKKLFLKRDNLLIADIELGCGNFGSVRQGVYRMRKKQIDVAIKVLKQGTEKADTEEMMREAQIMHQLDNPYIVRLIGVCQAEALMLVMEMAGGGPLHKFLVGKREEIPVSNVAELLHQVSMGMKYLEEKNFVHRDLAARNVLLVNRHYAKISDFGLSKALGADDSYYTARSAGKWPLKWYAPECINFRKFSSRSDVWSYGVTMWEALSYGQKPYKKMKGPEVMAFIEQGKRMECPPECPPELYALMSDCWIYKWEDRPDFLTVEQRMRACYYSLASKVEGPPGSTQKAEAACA

[5] = target: T2, Tyrosine-protein kinase ZAP-70 (Homo sapiens); details: at 1 µM
[6] = target: Serine/threonine-protein kinase B-raf (Homo sapiens) (UniProt P15056); details: at 0.1 µM
Chain of Serine/threonine-protein kinase B-raf (Homo sapiens) (P15056 whole entry): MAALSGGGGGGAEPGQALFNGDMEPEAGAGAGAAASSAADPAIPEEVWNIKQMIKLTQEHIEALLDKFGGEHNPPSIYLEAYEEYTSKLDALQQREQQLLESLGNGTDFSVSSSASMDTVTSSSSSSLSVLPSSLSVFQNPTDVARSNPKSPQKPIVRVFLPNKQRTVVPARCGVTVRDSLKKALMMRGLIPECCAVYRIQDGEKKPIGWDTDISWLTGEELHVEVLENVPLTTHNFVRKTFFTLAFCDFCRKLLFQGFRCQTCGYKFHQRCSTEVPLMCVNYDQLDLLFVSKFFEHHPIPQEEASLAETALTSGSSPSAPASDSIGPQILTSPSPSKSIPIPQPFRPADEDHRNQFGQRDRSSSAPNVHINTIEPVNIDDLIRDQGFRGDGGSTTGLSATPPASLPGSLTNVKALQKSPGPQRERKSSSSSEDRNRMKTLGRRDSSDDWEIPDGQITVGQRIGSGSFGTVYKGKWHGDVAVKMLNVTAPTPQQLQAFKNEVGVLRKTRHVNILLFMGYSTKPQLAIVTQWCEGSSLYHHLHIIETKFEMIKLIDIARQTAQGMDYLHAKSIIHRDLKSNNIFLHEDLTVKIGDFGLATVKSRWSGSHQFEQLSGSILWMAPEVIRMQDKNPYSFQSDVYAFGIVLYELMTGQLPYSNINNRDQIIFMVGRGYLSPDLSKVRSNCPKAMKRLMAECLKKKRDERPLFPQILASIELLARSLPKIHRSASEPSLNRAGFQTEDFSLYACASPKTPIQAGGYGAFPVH

[7] = target: Serine/threonine-protein kinase B-raf (Homo sapiens) (UniProt P15056); details: at 1 µM
[8] = tested on: Serine/threonine-protein kinase B-raf (Homo sapiens), P15056 [V600E]; details: at 0.1 µM
Chain of Serine/threonine-protein kinase B-raf (Homo sapiens), P15056 [V600E] (P15056 whole entry V600E): as the sequence (P15056 whole entry) above, with V600E counted along it

[9] = tested on: Serine/threonine-protein kinase B-raf (Homo sapiens), P15056 [V600E]; details: at 1 µM
[10] = target: RAF proto-oncogene serine/threonine-protein kinase (Homo sapiens) (UniProt P04049); details: at 0.1 µM
Chain of RAF proto-oncogene serine/threonine-protein kinase (Homo sapiens) (P04049 whole entry): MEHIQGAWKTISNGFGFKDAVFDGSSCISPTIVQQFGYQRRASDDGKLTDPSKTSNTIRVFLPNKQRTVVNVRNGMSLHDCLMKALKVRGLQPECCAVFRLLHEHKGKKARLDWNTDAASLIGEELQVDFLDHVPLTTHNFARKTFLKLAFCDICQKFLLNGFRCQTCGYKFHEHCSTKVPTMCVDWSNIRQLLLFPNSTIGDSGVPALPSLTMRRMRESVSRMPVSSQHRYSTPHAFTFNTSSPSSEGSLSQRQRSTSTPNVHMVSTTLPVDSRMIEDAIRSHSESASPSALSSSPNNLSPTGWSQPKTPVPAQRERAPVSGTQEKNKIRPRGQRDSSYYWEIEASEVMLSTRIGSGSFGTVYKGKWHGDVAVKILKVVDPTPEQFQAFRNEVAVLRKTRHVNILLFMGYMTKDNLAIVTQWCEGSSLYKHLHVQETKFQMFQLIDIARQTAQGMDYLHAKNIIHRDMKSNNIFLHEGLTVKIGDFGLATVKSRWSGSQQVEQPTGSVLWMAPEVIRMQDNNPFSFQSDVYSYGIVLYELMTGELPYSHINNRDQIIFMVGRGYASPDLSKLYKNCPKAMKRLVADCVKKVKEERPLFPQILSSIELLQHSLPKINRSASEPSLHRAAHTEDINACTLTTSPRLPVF

[11] = target: RAF proto-oncogene serine/threonine-protein kinase (Homo sapiens) (UniProt P04049); details: at 1 µM
[12] = target: T3, Interleukin-1 receptor-associated kinase 4 (Homo sapiens) (UniProt Q9NWZ3); details: at 0.1 µM
T3 sequence (whole entry): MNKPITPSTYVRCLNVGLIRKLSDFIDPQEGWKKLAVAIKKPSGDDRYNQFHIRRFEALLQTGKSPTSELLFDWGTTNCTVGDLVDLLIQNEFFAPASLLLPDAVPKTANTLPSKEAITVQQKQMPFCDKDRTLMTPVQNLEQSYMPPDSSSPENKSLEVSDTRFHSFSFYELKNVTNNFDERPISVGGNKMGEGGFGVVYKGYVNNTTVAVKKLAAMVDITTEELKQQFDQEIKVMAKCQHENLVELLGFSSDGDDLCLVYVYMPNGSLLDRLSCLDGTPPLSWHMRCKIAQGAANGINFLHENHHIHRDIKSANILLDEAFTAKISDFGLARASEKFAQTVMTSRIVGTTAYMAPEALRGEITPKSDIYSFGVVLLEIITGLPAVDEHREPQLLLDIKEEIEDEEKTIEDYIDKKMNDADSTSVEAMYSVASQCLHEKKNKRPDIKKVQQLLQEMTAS

[13] = target: T3, Interleukin-1 receptor-associated kinase 4 (Homo sapiens); details: at 1 µM
[14] = target: Leucine-rich repeat serine/threonine-protein kinase 2 (Homo sapiens) (UniProt Q5S007); details: at 0.1 µM
Chain of Leucine-rich repeat serine/threonine-protein kinase 2 (Homo sapiens) (Q5S007 whole entry): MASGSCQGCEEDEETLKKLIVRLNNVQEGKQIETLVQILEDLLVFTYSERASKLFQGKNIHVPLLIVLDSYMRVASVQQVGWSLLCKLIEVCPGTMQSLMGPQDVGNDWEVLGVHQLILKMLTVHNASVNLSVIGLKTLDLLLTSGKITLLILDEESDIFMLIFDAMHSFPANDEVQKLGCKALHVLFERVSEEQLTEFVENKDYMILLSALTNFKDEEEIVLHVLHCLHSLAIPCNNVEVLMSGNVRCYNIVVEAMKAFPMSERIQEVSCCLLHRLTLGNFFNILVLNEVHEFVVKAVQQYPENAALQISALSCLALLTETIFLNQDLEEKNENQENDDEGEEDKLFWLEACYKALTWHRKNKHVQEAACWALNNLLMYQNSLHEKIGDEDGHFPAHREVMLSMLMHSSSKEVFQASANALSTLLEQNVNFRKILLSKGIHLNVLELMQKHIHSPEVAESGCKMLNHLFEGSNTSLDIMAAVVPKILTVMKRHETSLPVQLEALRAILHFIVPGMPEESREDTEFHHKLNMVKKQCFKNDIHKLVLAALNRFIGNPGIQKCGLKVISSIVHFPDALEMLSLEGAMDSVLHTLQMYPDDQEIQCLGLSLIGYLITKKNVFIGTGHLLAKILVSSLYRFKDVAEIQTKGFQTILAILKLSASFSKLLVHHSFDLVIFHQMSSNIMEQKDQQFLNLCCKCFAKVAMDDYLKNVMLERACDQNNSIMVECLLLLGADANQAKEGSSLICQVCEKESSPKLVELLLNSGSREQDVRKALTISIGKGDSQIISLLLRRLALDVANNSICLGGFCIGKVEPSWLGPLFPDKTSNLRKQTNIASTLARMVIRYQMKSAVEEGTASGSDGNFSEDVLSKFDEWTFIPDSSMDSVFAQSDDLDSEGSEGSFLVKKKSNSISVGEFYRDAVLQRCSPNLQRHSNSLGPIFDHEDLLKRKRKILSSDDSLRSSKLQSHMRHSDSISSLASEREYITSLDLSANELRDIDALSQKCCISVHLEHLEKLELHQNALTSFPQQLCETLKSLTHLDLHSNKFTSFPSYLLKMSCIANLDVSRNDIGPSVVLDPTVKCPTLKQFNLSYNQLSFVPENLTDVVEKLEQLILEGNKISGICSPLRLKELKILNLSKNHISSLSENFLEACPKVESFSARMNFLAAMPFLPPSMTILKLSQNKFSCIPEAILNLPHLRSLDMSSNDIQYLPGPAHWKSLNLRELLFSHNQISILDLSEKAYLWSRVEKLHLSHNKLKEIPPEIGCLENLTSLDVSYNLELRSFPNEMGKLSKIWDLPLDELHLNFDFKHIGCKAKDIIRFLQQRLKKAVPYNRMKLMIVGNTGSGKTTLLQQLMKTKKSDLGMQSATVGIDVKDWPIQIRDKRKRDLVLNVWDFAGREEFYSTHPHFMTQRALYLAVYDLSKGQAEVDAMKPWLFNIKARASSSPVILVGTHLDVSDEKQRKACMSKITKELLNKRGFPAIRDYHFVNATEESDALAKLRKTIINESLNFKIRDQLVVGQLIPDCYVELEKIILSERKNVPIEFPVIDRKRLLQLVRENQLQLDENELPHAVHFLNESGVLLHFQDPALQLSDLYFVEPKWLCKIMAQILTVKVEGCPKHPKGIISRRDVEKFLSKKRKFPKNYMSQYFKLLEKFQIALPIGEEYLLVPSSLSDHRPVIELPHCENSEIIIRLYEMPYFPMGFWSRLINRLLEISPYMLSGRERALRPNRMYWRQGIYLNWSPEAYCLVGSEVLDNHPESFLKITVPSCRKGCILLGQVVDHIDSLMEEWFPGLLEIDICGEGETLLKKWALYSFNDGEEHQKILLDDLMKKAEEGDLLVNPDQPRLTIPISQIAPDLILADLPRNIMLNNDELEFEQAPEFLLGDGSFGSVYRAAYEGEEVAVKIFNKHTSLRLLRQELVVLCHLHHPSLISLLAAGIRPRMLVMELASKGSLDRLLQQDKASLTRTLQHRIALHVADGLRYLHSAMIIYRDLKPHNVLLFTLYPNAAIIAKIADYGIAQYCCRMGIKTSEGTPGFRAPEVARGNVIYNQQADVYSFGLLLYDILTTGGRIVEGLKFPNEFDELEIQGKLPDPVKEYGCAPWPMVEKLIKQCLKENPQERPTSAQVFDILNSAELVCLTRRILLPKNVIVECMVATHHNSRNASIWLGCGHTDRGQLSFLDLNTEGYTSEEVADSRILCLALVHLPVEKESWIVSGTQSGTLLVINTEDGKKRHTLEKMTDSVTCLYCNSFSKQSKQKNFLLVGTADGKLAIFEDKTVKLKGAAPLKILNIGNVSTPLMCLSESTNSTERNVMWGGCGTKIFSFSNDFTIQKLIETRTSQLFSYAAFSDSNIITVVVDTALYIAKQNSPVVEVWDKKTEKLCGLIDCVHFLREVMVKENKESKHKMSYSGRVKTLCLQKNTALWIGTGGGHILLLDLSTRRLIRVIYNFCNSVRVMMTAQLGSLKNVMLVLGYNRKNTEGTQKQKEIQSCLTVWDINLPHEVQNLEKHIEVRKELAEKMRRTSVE

[15] = target: Leucine-rich repeat serine/threonine-protein kinase 2 (Homo sapiens) (UniProt Q5S007); details: at 1 µM
[16] = tested on: Leucine-rich repeat serine/threonine-protein kinase 2 (Homo sapiens), Q5S007 [G2019S]; details: at 0.1 µM
Chain of Leucine-rich repeat serine/threonine-protein kinase 2 (Homo sapiens), Q5S007 [G2019S] (Q5S007 whole entry G2019S): as the sequence (Q5S007 whole entry) above, with G2019S counted along it

[17] = tested on: Leucine-rich repeat serine/threonine-protein kinase 2 (Homo sapiens), Q5S007 [G2019S]; details: at 1 µM

| Compound | inhibition [1] [%] | inhibition [2] [%] | inhibition [3] [%] | inhibition [4] [%] | inhibition [5] [%] | inhibition [6] [%] | inhibition [7] [%] | inhibition [8] [%] | inhibition [9] [%] | inhibition [10] [%] | inhibition [11] [%] | inhibition [12] [%] | inhibition [13] [%] | inhibition [14] [%] | inhibition [15] [%] | inhibition [16] [%] | inhibition [17] [%] |
| --- | --- | --- | --- | --- | --- | --- | --- | --- | --- | --- | --- | --- | --- | --- | --- | --- | --- |
| FC(F)(F)c1ccc(-c2nn3ncccc3c2-c2ccnc(Nc3ccc4c(c3)OCCO4)n2)cc1 | 5.58 | 30 | 83.3 | 5.79 | 5.21 | -1.63 | -1.17 | -1.85 | -1.18 | -0.32 | -0.8 | 5.37 | 1.44 | 4.63 | 8.46 | 6.21 | 10.1 |
| NS(=O)(=O)c1ccc(-c2cc3ccncc3cc2OCc2ccccc2)cc1 | 4.23 | 3.11 | 3.16 | 0.37 | -0.77 | 4.65 | 6.35 | 5.61 | 4.49 | 2.9 | 1.99 | -1.18 | 1.31 | 2.38 | 7.53 | 1.82 | 8.17 |
| CC(C)c1ccc(Nc2nccc(-c3cnn4ncccc34)n2)cc1 | 4.27 | 3.25 | 6.98 | 1.01 | 6.84 | 4.59 | 13.7 | 5.11 | 11.6 | 0.59 | 2.26 | -2.06 | 1.84 | 9.89 | 17.9 | 11.6 | 44.5 |
| COC(=O)c1cncc(/C=C/c2c(C)cc(O)cc2C)c1 | 7.16 | 4.43 | 18.8 | 2.93 | -0.01 | 6.07 | 9.71 | 5.41 | 8.24 | 1.93 | -7.11 | -4.61 | 1.8 | 1.53 | 6.87 | 2.83 | 9.71 |
| CC(C)c1ccc2c(c1)NC(=O)/C2=N/Nc1ccc(S(N)(=O)=O)cc1 | 2.75 | 2.45 | 9.19 | -0.31 | 1.5 | -0.82 | -1.25 | 0.24 | -0.56 | -2.32 | -0.41 | 0.36 | 0.49 | -0.37 | 9.75 | 2.27 | 11.5 |
| C[C@@H](Oc1cc(-n2cnc3ccc(OC[C@@H](O)CO)cc32)sc1C(N)=O)c1ccccc1Cl | 1.84 | -2.39 | 4.27 | -0.38 | -0.42 | -1.12 | -0.85 | -2.35 | 0.01 | -4.77 | 5.77 | 1.29 | -0.05 | 3.25 | 17.3 | 5.39 | 28.7 |
| COc1cc2ncnc(Nc3ccc4c(cnn4Cc4ccccc4)c3)c2cc1OC | 12.6 | 39.4 | 79.9 | -3.74 | 2.96 | 3.75 | 3.3 | 2.5 | 1.8 | 0.11 | -1.93 | 0.58 | 1.32 | 3.78 | 14.3 | 6.86 | 13.8 |
| NS(=O)(=O)c1cccc(-c2cc3ccncc3cc2OCc2ccccc2)c1 | 3.23 | 0.88 | 2.73 | 2.48 | 4.15 | 6.76 | 6.57 | 5.8 | 5.78 | 2.97 | 0.71 | 1.17 | 2.26 | 4.42 | 8.85 | 4.16 | 8.74 |
